Data from PubChem BioAssay (Tox21).
Results filed as inconclusive are left out. A call without a number means that no potency is given here. The source made the active and inactive calls. Unless noted, the call rests on the fitted dose curve; in most records, active means well fitted curve in the direction sought with a large enough effect in the repeat runs; inconclusive means weak or mixed curves; inactive means no such curve, though single readings can be large; an effect the other way counts as inactive or inconclusive.

What was measured:
[1] = qHTS assay to identify small molecule agonists of the estrogen receptor alpha (ER-alpha) signaling pathway in the presence of an antagonist - cell viability counter screen (AID 1259386); conditions: VM7Luc4E2 viability, CellTiter-Fluor fluorescence, 22 h; series mostly up to 92.4 µM;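 further: cells exposed to compounds for 22 h at 37 °C before the viability read; nearly all actives have a fitted effect of over 30% in size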
Summary of the method: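 Cells are starved of estrogens for 5 days in charcoal-stripped serum, seeded for 24hr and co-treated with ICI-182,780 (10.0nM final) and test compounds. After 22hr at 37C, viability is read as CellTiter-Fluor fluorescence.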

[2] = target: Progesterone receptor (Homo sapiens) (UniProt P06401); experiment: qHTS assay to identify small molecule agonists of the progesterone receptor (PR) signaling pathway (AID 1346784; calls by dose curve; further: nearly all actives have a fitted effect of over 30% in size); conditions: PR-UAS-bla HEK293T, beta-lactamase FRET ratio, 16 h; series mostly up to 92.4 µM
Progesterone receptor (Homo sapiens), sequence (P06401 whole entry, looked up): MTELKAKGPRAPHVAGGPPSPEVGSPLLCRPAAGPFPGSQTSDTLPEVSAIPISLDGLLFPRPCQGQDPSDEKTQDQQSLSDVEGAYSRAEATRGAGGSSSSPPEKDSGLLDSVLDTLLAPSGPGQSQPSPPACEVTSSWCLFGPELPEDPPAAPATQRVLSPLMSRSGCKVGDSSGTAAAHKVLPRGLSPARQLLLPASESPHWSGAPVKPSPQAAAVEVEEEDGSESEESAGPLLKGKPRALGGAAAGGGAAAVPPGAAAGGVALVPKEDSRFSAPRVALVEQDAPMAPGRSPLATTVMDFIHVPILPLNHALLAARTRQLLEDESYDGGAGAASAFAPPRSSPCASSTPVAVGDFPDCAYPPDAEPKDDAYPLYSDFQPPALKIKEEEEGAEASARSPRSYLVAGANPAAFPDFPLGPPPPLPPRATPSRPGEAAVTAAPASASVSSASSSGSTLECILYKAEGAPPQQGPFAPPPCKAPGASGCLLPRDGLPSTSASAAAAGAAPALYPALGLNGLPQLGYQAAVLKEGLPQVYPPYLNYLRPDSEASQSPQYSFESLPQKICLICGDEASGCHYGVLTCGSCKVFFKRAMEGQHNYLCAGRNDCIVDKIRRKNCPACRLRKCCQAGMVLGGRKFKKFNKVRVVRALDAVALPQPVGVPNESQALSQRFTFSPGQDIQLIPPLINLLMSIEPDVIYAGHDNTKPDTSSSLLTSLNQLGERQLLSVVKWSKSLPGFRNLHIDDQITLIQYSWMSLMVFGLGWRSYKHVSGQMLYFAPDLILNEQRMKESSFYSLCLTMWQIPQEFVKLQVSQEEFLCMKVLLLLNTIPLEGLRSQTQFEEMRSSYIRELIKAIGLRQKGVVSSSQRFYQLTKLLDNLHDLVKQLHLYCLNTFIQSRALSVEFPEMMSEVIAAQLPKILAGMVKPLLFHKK
Summary of the method: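 The screen uses PR-UAS-bla HEK 293T cells in charcoal-stripped serum (2%). Compounds are applied for 16 hr at 37C after a 6 hr pre-incubation, and reporter activity is detected with a FRET beta-lactamase substrate after 2 hr at room temperature.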

[3] = target: Progesterone receptor (Homo sapiens) (UniProt P06401); experiment: qHTS assay to identify small molecule antagonists of the progesterone receptor (PR) signaling pathway (AID 1346795; active means well fitted inhibition curve with a large enough effect in the signal ratio in the repeat runs, not every such curve was filed as active; the % refers to the signal ratio); conditions: PR-UAS-bla HEK293T, beta-lactamase FRET ratio, 16 h; series mostly up to 92.4 µM
Summary of the method: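 After 6 hr plating at 37C in 2% stripped-serum medium, PR-UAS-bla HEK293T cells got compounds, then 1 nM R5020. Sixteen hours later, LiveBLAzer substrate was applied for 2 hr at room temperature and fluorescence was recorded.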

[4] = qHTS assay to identify small molecule antagonists of the progesterone receptor (PR) signaling pathway - cell viability counter screen (AID 1346798); conditions: PR-UAS-bla HEK293T viability, CellTiter-Glo luminescence, 16 h; series mostly up to 92.4 µM; further: nearly all actives have a fitted effect of over 50% in size
Summary of the method: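 Viability was determined by ATP-based luminescence (CellTiter-Glo) in PR-UAS-bla HEK293T cells cultured in 2% charcoal-stripped serum and incubated 16 hr with compounds under R5020 stimulation.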

[5] = qHTS assay to identify small molecule agonists of the progesterone receptor (PR) signaling pathway - cell viability counter screen (AID 1346799; calls by dose curve; further: nearly all actives have a fitted effect of over 45% in size); conditions: PR-UAS-bla HEK293T viability, CellTiter-Glo luminescence, 16 h; series mostly up to 92.4 µM
Summary of the method: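 Viability was scored by ATP luminescence (CellTiter-Glo, 30 min, room temperature) in the same wells used for the reporter readout, after 16 hr compound exposure of PR-UAS-bla HEK293T cells.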

[6] = qHTS assay to identify small molecule antagonists of the TGF-beta/Smad signaling pathway - cell viability counter screen (AID 1346824); conditions: SBE-bla HEK293T viability, CellTiter-Glo luminescence; series mostly up to 76.8 µM; further: nearly all actives have a fitted effect of over 50% in size
Summary of the method: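 SBE-bla HEK 293T cells, incubated overnight, then compound plus 0.25 ng/mL TGF-beta1 (stock added) for 5 hr at 37 C. Viability was read in the same wells by CellTiter-Glo luminescence after 30 min at room temperature.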

[7] = qHTS assay to identify small molecule agonists of the TGF-beta/Smad signaling pathway - cell viability counter screen (AID 1346829); conditions: SBE-bla HEK293T viability, CellTiter-Glo luminescence, 5 h; series mostly up to 76.8 µM; further: top concentration of the series differs between compounds; nearly all actives have a fitted effect of over 45% in size
Summary of the method: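 Here the cytotoxicity of library compounds is measured in SBE-bla HEK 293T cells treated for 5 hr, using CellTiter-Glo added to wells already read for the beta-lactamase reporter.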

[8] = qHTS assay to identify small molecule agonists of the TGF-beta/Smad signaling pathway (AID 1346859; active means well fitted activation curve with a large enough effect in the signal ratio in the repeat runs, not every such curve was filed as active; the % refers to the signal ratio); conditions: SBE-bla HEK293T, TGF-beta/Smad beta-lactamase reporter, 5 h; series mostly up to 76.8 µM
Summary of the method: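 Dual-wavelength fluorescence (460/530 nm emission) quantified beta-lactamase expression under the Smad binding element in HEK 293T cells following 5 hr compound treatment at 37 C.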

[9] = target: Thyrotropin-releasing hormone receptor (Homo sapiens) (UniProt P34981); experiment: qHTS assay to identify small molecule antagonists of the thyrotropin-releasing hormone receptor (TRHR) signaling pathway (AID 1346877; active means well fitted inhibition curve with a large enough effect in the repeat runs, not every such curve was filed as active); conditions: TRHR-HEK293, TRH-induced calcium fluorescence, antagonist mode; series mostly up to 51.3 µM
Thyrotropin-releasing hormone receptor (Homo sapiens), sequence (P34981 whole entry, looked up): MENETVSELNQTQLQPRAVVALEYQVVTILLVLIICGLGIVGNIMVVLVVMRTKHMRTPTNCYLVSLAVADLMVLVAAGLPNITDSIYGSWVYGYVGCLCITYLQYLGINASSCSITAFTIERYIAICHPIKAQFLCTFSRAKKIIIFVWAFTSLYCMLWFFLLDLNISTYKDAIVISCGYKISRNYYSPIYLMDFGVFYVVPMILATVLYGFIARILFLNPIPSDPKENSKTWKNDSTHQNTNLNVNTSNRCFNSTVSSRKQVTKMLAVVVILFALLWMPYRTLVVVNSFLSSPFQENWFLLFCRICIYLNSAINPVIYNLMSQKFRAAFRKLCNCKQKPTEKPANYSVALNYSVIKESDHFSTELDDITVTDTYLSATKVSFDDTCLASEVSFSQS
Summary of the method: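 Cells (TRHR-HEK293) are plated and kept 18 h at 37 °C/5% CO2. A calcium-sensitive dye is added for 2 h, compound follows for 5 min at room temperature, and TRH is then given at 1 nM final.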

[10] = target: Thyrotropin-releasing hormone receptor (Homo sapiens) (UniProt P34981); experiment: qHTS assay to identify small molecule agonists of the thyrotropin-releasing hormone receptor (TRHR) signaling pathway (AID 1346891; calls by dose curve;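 further: HEK293 cells expressing TRHR with calcium dye readout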); conditions: TRHR-HEK293 calcium fluorescence, agonist mode; series mostly up to 57.6 µM
Summary of the method: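 Kinetic fluorescence (3 min, 1 s intervals) reported intracellular calcium after compound transfer onto TRHR-Hek293 cells pre-loaded with dye for 2 h at 37 °C.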

[11] = Human pregnane X receptor (PXR) small molecule agonists, qHTS cell viability counter screen (AID 1346977); conditions: PXR-Luc HepG2 viability, CellTiter-Fluor, 24 h; series mostly up to 92.4 µM; further: nearly all actives have a fitted effect of over 50% in size
Summary of the method: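 HepG2 cells stably carrying the PXR-Luc reporter are cultured with 5% charcoal-stripped FBS and treated with compounds for 24hr. CellTiter-Fluor is added at 23hr and fluorescence is read after 1hr.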

[12] = Caspase-3/7 induction in HepG2 cells by small molecules, qHTS assay (AID 1346978); conditions: HepG2 caspase-3/7 activation, Caspase-Glo luminescence, 17 h; series mostly up to 92.4 µM; further: nearly all actives have a fitted effect of over 15% in size
Summary of the method: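 Wild-type HepG2 cells, 2,000/well, settled 5 hr at 37 C and 5% CO2, then compound-treated for 17 hr; caspase-3/7 activity read by luminescent Caspase-Glo 3/7 after 30 min at room temperature.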

[13] = Caspase-3/7 induction in CHO-K1 cells by small molecules, qHTS cell viability counter screen (AID 1346979); conditions: CellTiter-Fluor fluorescence, 17 h; series mostly up to 92.4 µM; further: nearly all actives have a fitted effect of over 35% in size; further: potency means the concentration at half of the fitted maximal effect
Summary of the method: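 Seeding: 1,500 CHO-K1 cells/well. Rest: 5hr, 37C. Treatment: compounds in DMSO, 16hr. Read: CellTiter-Fluor, 1hr, fluorescence.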

[14] = Caspase-3/7 induction in CHO-K1 cells by small molecules, qHTS assay (AID 1346980); conditions: CHO-K1 caspase-3/7 induction, Caspase-Glo luminescence, 17 h; series mostly up to 92.4 µM; further: nearly all actives have a fitted effect of over 15% in size
Summary of the method: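 Wild-type CHO-K1 cells exposed to compounds for 17hr at 37 C, 5% CO2. Caspase-3/7 activity then measured by Caspase-Glo 3/7 luminescence after 30min at room temperature.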

[15] = Caspase-3/7 induction in HepG2 cells by small molecules, qHTS cell viability counter screen (AID 1346981); conditions: CellTiter-Fluor fluorescence, 17 h; series mostly up to 92.4 µM; further: nearly all actives have a fitted effect of over 30% in size
Summary of the method: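 Steps: seed 2,000 HepG2 cells per well; incubate 5 hr at 37 C; pin-add compounds in DMSO; incubate 16 hr; add CellTiter-Fluor; after 1 hr at 37 C and 5% CO2, read fluorescence.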

[16] = target: Nuclear receptor subfamily 1 group I member 2 (Homo sapiens) (UniProt O75469); experiment: Human pregnane X receptor (PXR) small molecule agonists, qHTS assay (AID 1346982); conditions: PXR-Luc HepG2, CYP3A4 luciferase reporter, 24 h; series mostly up to 92.4 µM; further: nearly all actives have a fitted effect of over 35% in size; further: potency means the concentration at half of the fitted maximal effect
Nuclear receptor subfamily 1 group I member 2 (Homo sapiens), sequence (O75469 whole entry, looked up): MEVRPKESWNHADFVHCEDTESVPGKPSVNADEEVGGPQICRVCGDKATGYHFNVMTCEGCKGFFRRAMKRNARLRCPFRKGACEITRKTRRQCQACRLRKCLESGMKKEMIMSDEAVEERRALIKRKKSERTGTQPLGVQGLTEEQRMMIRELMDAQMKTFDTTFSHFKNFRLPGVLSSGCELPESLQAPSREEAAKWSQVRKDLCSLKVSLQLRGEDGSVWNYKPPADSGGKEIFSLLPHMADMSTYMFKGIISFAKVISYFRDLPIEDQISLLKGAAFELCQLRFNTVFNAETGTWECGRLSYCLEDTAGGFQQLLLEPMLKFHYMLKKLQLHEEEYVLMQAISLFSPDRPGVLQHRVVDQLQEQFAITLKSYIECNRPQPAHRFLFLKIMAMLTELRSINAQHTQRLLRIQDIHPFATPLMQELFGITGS
Summary of the method: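 Agonist mode qHTS: PXR-Luc HepG2 cells plated 5 hr before DMSO-dissolved compounds were pinned in, cultured 24 hr at 37 C, 5% CO2; ONE-Glo luminescence readout.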

[17] = target: Cytochrome P450 2D6 (Homo sapiens) (UniProt P10635); experiment: Cytochrome P450 Family 2 Subfamily D Member 6 (CYP2D6) small molecule antagonists: luciferase reporter qHTS assay (AID 1671196); conditions: P450-Glo CYP2D6 enzyme assay, luciferin luminescence, 1 h; series mostly up to 115 µM; further: nearly all actives have a fitted effect of over 50% in size; further: potency means the concentration at half of the fitted maximal effect
Cytochrome P450 2D6 (Homo sapiens), sequence (P10635 whole entry, looked up): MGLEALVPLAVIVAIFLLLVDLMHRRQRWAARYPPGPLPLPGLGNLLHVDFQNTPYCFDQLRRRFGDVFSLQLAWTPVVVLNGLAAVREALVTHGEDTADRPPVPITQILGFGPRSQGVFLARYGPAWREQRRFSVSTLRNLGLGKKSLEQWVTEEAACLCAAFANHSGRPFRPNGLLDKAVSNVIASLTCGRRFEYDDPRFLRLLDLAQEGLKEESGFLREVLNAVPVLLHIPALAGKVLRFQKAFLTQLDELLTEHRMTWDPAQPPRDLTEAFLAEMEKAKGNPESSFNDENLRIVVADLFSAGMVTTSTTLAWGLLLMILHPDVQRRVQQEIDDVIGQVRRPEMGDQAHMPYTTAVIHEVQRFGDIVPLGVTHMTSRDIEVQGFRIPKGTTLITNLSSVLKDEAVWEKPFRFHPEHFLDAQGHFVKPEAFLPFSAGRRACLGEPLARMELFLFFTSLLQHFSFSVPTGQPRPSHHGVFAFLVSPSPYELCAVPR
Summary of the method: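 P450-Glo format: CYP2D6 converts a proluciferin substrate to luciferin in an NADPH-driven reaction lasting 1 h at room temperature. Light output, proportional to CYP2D6 activity, reflects interference by test chemicals.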

[18] = target: Nuclear receptor subfamily 1 group I member 2 (Homo sapiens) (UniProt O75469); experiment: CYP3A4 induction through human pregnane X receptor (PXR) by small molecules, qHTS assay (AID 1346984); conditions: DPX-2 HepG2 PXR, CYP3A4-luciferin luminescence, 24 h; series mostly up to 46.1 µM; further: nearly all actives have a fitted effect of over 40% in size
Summary of the method: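 Steps: seed DPX-2 cells, 5 hr at 37C; pin-transfer compounds; 24 hr at 37C; add Luciferin-IPA (3uM final), 3 hr at 37C; add One-Glo, 30 min RT; read luminescence.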

[19] = target: Nuclear receptor subfamily 1 group I member 2 (Homo sapiens) (UniProt O75469); experiment: Human pregnane X receptor (PXR) activation by small molecules, qHTS assay (AID 1346985); conditions: DPX-2 HepG2 CYP3A4-luciferase, 24 h; series mostly up to 38.3 µM; further: nearly all actives have a fitted effect of over 40% in size
Summary of the method: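 DPX-2 cells (HepG2 co-transfected with a PXR response element and a CYP3A4-promoter luciferase construct) were seeded at 2,000 per well, rested 5 hr at 37C, then exposed to DMSO-dissolved compounds for 24 hr. Activation was read as luciferase luminescence.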

Compound	Potency [1]	Potency [2]	Potency [3]	Potency [4]	Potency [5]	outcome [6]	outcome [7]	outcome [8]	outcome [9]	Potency [10]	Potency [11]	Potency [12]	Potency [13]	outcome [14]	Potency [15]	Potency [16]	Potency [17]	Potency [18]	Potency [19]
O=S1OCCO1	inactive	inactive	inactive	inactive	inactive	inactive	inactive	inactive	inactive	inactive	inactive	inactive	inactive	inactive	inactive	inactive	inactive		
CC1=NN(c2ccc(C(=O)O)cc2)C(=O)C1	inactive	inactive	inactive	inactive	inactive	inactive	inactive	inactive	inactive	inactive	inactive	inactive	inactive	inactive	inactive	inactive			
CC(=O)Nc1ccccc1C	inactive	inactive	inactive	inactive	inactive	inactive	inactive	inactive	inactive	inactive	inactive	inactive	inactive	inactive	inactive	inactive	inactive		
CC(C)CCCCCOC(=O)CCCCC(=O)OCCCCCC(C)C	inactive	inactive	inactive	inactive	inactive	inactive	inactive	inactive		inactive	inactive	inactive	inactive	inactive	inactive		inactive		
CCCCN(CCCC)C(=S)SSC(=S)N(CCCC)CCCC	inactive	inactive	inactive	inactive	inactive	inactive		inactive	inactive	inactive	inactive	inactive	27 µM (active)	inactive	inactive	30.3 µM (active)	28 µM (active)		
Cn1c(=O)c2c(ncn2CC(=O)O)n(C)c1=O	inactive	inactive	inactive	inactive	inactive	inactive	inactive		inactive	inactive	inactive	inactive	inactive	inactive	inactive	inactive	inactive		
CCn1cc(C(=O)O)c(=O)c2cc(F)c(N3CCNCC3)nc21	inactive	inactive	inactive	inactive	inactive	inactive	inactive	inactive			inactive	inactive	inactive	inactive	inactive	inactive	inactive	inactive	inactive
CO[Si](C)(OC)OC	inactive	inactive	inactive	inactive	inactive	inactive	inactive	inactive	inactive	inactive	inactive	inactive	inactive	inactive	inactive	inactive	inactive		
N#C[C@@H]1C[C@@H]2C[C@@H]2N1C(=O)[C@@H](N)C12CC3CC(CC(O)(C3)C1)C2	inactive	inactive	inactive	inactive	inactive	inactive	inactive	inactive			inactive	inactive	inactive	inactive	inactive	inactive	38.9 µM (active)		
O=C(CCCCCCCCC#CI)Oc1ccccc1	inactive	inactive	inactive	inactive	inactive	inactive	inactive		inactive	inactive	inactive	inactive	inactive	inactive	inactive	inactive			
C1COCO1	inactive	inactive	inactive	inactive	inactive	inactive	inactive		inactive	inactive	inactive	inactive	inactive	inactive	inactive	inactive	inactive		
CCCOCCOCCO	inactive	inactive	inactive	inactive	inactive	inactive		inactive			inactive	inactive	inactive	inactive	inactive	inactive	inactive		
NCC1CCCC(CN)C1 (configuration not stated)	inactive	inactive	inactive	inactive	inactive	inactive	inactive	inactive	inactive	inactive	inactive	inactive	inactive	inactive	inactive	inactive	14.2 µM (active)		
CCCCCCCC/C=C\CCCCCCCC(=O)OC(CO)CO	inactive	inactive	inactive	inactive	inactive	inactive	inactive	inactive	inactive	inactive	inactive	inactive	inactive	inactive		inactive			
CC(CCO)CCc1ccccc1 (configuration not stated)	inactive	inactive	inactive	inactive	inactive	inactive	inactive				inactive	inactive	inactive	inactive	inactive	inactive	inactive		
